SMILES strings stand for the structures. Structures can show the parent of a compound that is named as a salt. Values without a mark were called inactive.

The subject of the test is Plasmodium falciparum NF54/iGP1_RE9H ulg8 stage V gametocytes. Kind of test: gametocyte viability (luciferase signal relative to DMSO control) (% of DMSO control); higher = less gametocytocidal activity, active = 50 or less. As to conditions: exposure time: 72 h. How it is done: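 Synchronous P. falciparum NF54/iGP1_RE9H ulg8 mature stage V gametocytes (day 12) were exposed to Cayman Epigenetics Screening Library compounds at 10 µM or 1 µM for 72 h at 37 °C. Viability was read as RE9H luciferase bioluminescence, normalised to DMSO plate controls (100%); 50 µM methylene blue was the positive control.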

As for `Nc1ccc(S(=O)(=O)NCCc2ccccc2)cc1`, the gametocyte viability was 84.2 (concentration: 1 µM) and 86.3 (concentration: 10 µM).

As to `CC(/C=C/C(=O)NO)=C\[C@@H](C)C(=O)c1ccc(N(C)C)cc1` [Trichostatin A], the gametocyte viability was 53.7 (concentration: 1 µM) and 35.4 (active) (concentration: 10 µM).

Take `Cc1cc(C)cc(C(=O)NOCCCCCC(=O)NO)c1`: the gametocyte viability was 92.1 (concentration: 1 µM) and 64.9 (concentration: 10 µM).

With `COC(=O)c1ccc(N2CCN(C)CC2)c(NC(=O)c2cccc(OC)c2)c1`, the gametocyte viability was 85.8 (concentration: 1 µM) and 82.1 (concentration: 10 µM).

With `C/C(=N\NC(=O)c1cccc(S(=O)(=O)N2CCOCC2)c1)c1cc(Cl)ccc1O`, the gametocyte viability was 89.1 (concentration: 1 µM) and 85.8 (concentration: 10 µM).

Regarding `O=C(c1cncc(Br)c1)N1CCC(N2CCCC2)CC1`, the gametocyte viability was 86.5 (concentration: 1 µM) and 91.4 (concentration: 10 µM).

`Cc1ccc(-n2sc3ccccc3c2=O)cc1`: the gametocyte viability runs as follows: (concentration: 1 µM) 90.8; (concentration: 10 µM) 59.8.

In the case of `CC1(C)C(=O)NC2=C1C(=O)C(=O)c1ccccc12`, the gametocyte viability is 88.9 (concentration: 1 µM) and 85.2 (concentration: 10 µM).

In the case of `CC(C)Oc1ccc(-c2c[nH]cc2CN(C)CCN)cc1` [MS023 (hydrochloride)], the gametocyte viability runs as follows: (concentration: 1 µM) 64.4; (concentration: 10 µM) 30.3 (active).

Regarding `Cc1noc(C)c1-c1ccc(-c2nc3cnccn3c2NC(C)(C)C)cc1`, the gametocyte viability was 84.1 (concentration: 1 µM) and 64.8 (concentration: 10 µM).

Regarding `CCC(CC)(NC(=O)C(C)C)C(=O)N[C@@H](CCCN=C(N)N)C(=O)NC1(C(=O)NC(c2ccc(F)cc2)c2ccc(F)cc2)CCCC1`, the gametocyte viability reads like this: (concentration: 1 µM) 82.6; (concentration: 10 µM) 82.6.

As to `Nc1ccn([C@@H]2O[C@H](CO)[C@@H](O)C2(F)F)c(=O)n1` [Gemcitabine], the gametocyte viability is 91.5 (concentration: 1 µM) and 85.8 (concentration: 10 µM).

Turning to `CCCCCCCCOC(=O)C(O)CCC(=O)O` (stereo not drawn) [Octyl-α-hydroxyglutarate], the gametocyte viability runs as follows: (concentration: 1 µM) 92.4; (concentration: 10 µM) 95.4.

For `O=C(O)c1ccnc(C(=O)O)c1` [2,4-Pyridinedicarboxylic Acid (hydrate)], the gametocyte viability (concentration: 1 µM) was 90.8 and the gametocyte viability (concentration: 10 µM) is 90.6.

On to `O=C(O)c1ccc(O)c2ncccc12`, for which the gametocyte viability reads like this: (concentration: 1 µM) 90.6; (concentration: 10 µM) 84.3.

With `COc1cc(O)c2c(c1)oc(=O)c1c3cc(O)c(O)cc3oc21` [Wedelolactone], the gametocyte viability (concentration: 1 µM) is 89.6 and the gametocyte viability (concentration: 10 µM) was 81.5.

For the compound `Cc1cc(C)c(CNC(=O)c2cc(-c3ccc(N4CCN(C)CC4)nc3)cc3c2c(C)cn3C(C)C)c(=O)[nH]1`, the gametocyte viability by setting is: (concentration: 1 µM) 78.5; (concentration: 10 µM) 62.9.

As for `Cc1ccc(NC(=O)CCCCCC(=O)Nc2ccccc2N)cc1` [Pimelic Diphenylamide 106], the gametocyte viability is 86.8 (concentration: 1 µM) and 89 (concentration: 10 µM).

For `CN(C)c1ccc(C(=O)NCCCCCC(=O)NO)cc1`, the gametocyte viability reads like this: (concentration: 1 µM) 76.2; (concentration: 10 µM) 52.

`CCCC(=O)[O-].[Na+]` [Sodium Butyrate]: the gametocyte viability (concentration: 1 µM) was 83.8 and the gametocyte viability (concentration: 10 µM) was 84.7.

Turning to `CN(C)CCCNC(=O)c1ccc(-c2cc(O)c3ncccc3c2)cc1`, the gametocyte viability reads like this: (concentration: 1 µM) 85.2; (concentration: 10 µM) 49.8 (active).

Regarding `O=C(CCl)Nc1ccc(S(=O)(=O)c2ccc(NC(=O)CCl)cc2)cc1`, the gametocyte viability by setting is: (concentration: 1 µM) 78.5; (concentration: 10 µM) 45 (active).

As to `O=C(NN=Cc1c(O)ccc2ccccc12)c1ccncc1`, the gametocyte viability was 84.7 (concentration: 1 µM) and 65.4 (concentration: 10 µM).

With `COc1ccc(CCc2nc3cc(-c4c(C)noc4C)ccc3n2C[C@H](C)N2CCOCC2)cc1Cl`, the gametocyte viability is 78.4 (concentration: 1 µM) and 68.6 (concentration: 10 µM).

For `Clc1cc2c(NC3CCCC3)nnc(-c3ccncc3)c2cc1Cl`, the gametocyte viability (concentration: 1 µM) is 83.9 and the gametocyte viability (concentration: 10 µM) was 71.7.

With `Nc1ncn([C@H]2C[C@H](O)[C@@H](CO)O2)c(=O)n1` [Decitabine], the gametocyte viability (concentration: 1 µM) is 90.6 and the gametocyte viability (concentration: 10 µM) is 90.

As for `COc1cccc2c1c(O)c(C(=O)N(C)c1ccc(C(F)(F)F)cc1)c(=O)n2C` [Tasquinimod], the gametocyte viability by setting is: (concentration: 1 µM) 83.1; (concentration: 10 µM) 82.9.

As for `CCCCc1nc2cc(/C=C/C(=O)NO)ccc2n1CCN(CC)CC`, the gametocyte viability was 76.9 (concentration: 1 µM) and 62.4 (concentration: 10 µM).

As to `O=C(/C=C/C#Cc1cccc(NS(=O)(=O)c2ccccc2)c1)NO` [Oxamflatin], the gametocyte viability is, setting by setting: (concentration: 1 µM) 101; (concentration: 10 µM) 168.

In the case of `CC(C)(CNC(=O)c1cccc(-c2noc(C(F)(F)F)n2)c1)c1coc(-c2ccccc2)n1`, the gametocyte viability was 90.2 (concentration: 1 µM) and 83.2 (concentration: 10 µM).

Take `CC1CC/C(=N\Nc2nc(-c3ccc(Cl)cc3)cs2)C1` (stereo not given) [CPTH6 (hydrobromide)]: the gametocyte viability was 86.6 (concentration: 1 µM) and 82.2 (concentration: 10 µM).

Regarding `O=C(NO)c1ccc(CC(=O)N(CCO)c2ccccc2)cc1`, the gametocyte viability (concentration: 1 µM) is 88.9 and the gametocyte viability (concentration: 10 µM) is 93.5.

Turning to `Nc1ccccc1NC(=O)c1cnccn1`, the gametocyte viability (concentration: 1 µM) was 96.3 and the gametocyte viability (concentration: 10 µM) is 89.4.

As for `CN1CCN(C(=O)CNC2CC2c2ccc(OCc3ccccc3)cc2)CC1` (stereo not given) [RN-1 (hydrochloride)], the gametocyte viability (concentration: 1 µM) is 89.1 and the gametocyte viability (concentration: 10 µM) is 72.8.

As to `Cn1cc(C(=O)Nc2ccc3c(c2)OCCO3)c2ccccc2c1=O`, the gametocyte viability is 82.7 (concentration: 1 µM) and 79.9 (concentration: 10 µM).

The values above are taken from the supplement of paper PMC12297408.
